The list is not random: actives were taken first. Their share in the collection is about 7.6%.
hERG WT inh: qHTS for Inhibitors of KCHN2 3.1: Wildtype qHTS | U2OS, BacMam KCNH2, thallium flux FluxOr; stronger effect = lower value | activity change, % at 1.84 µM | 340,000 tested, 0.37% active | AID 720551, 2013;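 active = maximum activity change below -70%; inconclusive = maximum activity change between -70% and -50%; inactive = maximum activity change above -50%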; also: % is scaled to controls: 0 for no effect and ±100 for the full control effect
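U2OS cells transduced with wild-type KCNH2 virus are loaded with FluxOr dye for 45 min, and thallium flux is measured in kinetic reads before and after stimulation buffer. Rate constants are normalized to DMSO controls.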
KB-V1 cytotox: qHTS assay for MDR1-selective chemotherapeutics: Primary screen using the drug-selected MDR subline cells KB-V1. KB-V1 MDR cells viability, CellTiter-Glo, 72 h. Potency, µM (top dose mostly 46.1 µM), most hits filed as cytotoxic. 400,000 tested, 3.4% active. AID 1347076, 2019; also: potency is read from the fitted curve at half-maximal effect; % is scaled to controls: 0 for no effect and ±100 for the full control effect; nearly all actives have a fitted effect of over 60% in size
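Potencies derive from concentration-effect curves fitted to normalized luminescence (CellTiter-Glo) of KB-V1 cells treated for 72 h at 37 degrees C in phenol-red-free DMEM containing 10% FBS.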
KB-3-1 tox: qHTS assay for MDR1-selective chemotherapeutics: Primary screen using the parental adenocarcinoma cell KB-3-1; KB-3-1 viability, CellTiter-Glo ATP luminescence, 72 h; Potency, µM (titrated, usually from 46.1 µM), most hits filed as cytotoxic; 400,000 tested, 1.4% active; also: potency is read from the fitted curve at half-maximal effect; % is scaled to controls: 0 for no effect and ±100 for the full control effect; nearly all actives have a fitted effect of over 60% in size
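KB-3-1 cells, DMEM (no phenol red) + 10% FBS; compound by pin transfer, 72 h, 37 °C. Readout: CellTiter-Glo luminescence after 10 min. Data normalized, curve-fitted.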
MCF10A rerep: A quantitative high throughput screen for small molecules that induce DNA re-replication in MCF 10a normal breast cells. MCF 10A DNA re-replication, Hoechst nuclear intensity, 48 h. Potency, µM (doses to about 46.1 µM), inactives show top-dose activity, positive = re-replication, most hits filed as activators. 350,000 tested, 2.9% active; also: potency is read from the fitted curve at half-maximal effect; % of control where 0% means no effect; nearly all actives have a fitted effect of over 50% in size
SW480 rerep: A quantitative high throughput screen for small molecules that induce DNA re-replication in SW480 colon adenocarcinoma cells; 340,000 tested, 1.8% active; SW480 DNA re-replication, Hoechst DNA content imaging, 48 h; Potency, µM (titrated, usually from 46.1 µM), for inactives: at the top dose re-replication activation, most hits filed as activators; also: potency is read from the fitted curve at half-maximal effect; % of control where 0% means no effect; nearly all actives have a fitted effect of over 55% in size
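Compounds, transferred as 23 nL by pin tool, were incubated with cells for 48 hr; DNA content per nucleus was then quantified by Hoechst staining and fluorescence plate imaging.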
KCNH2 3.1 inh: qHTS for Inhibitors of KCHN2 3.1: Mutant qHTS | Potassium voltage-gated channel subfamily H member 2, brain isoform KCNH2 3.1 (human) | U2OS KCNH2 3.1, thallium flux FluxOr; stronger effect = lower value | activity change, % (tested at about 1.8 µM) | 340,000 tested, 0.95% active;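 active = maximum activity change below -70%; inconclusive = maximum activity change from -70% to -50%; inactive = maximum activity change above -50%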;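 also: thallium influx rate constant from kinetic fluorescence after stimulation buffer; % is scaled to controls: 0 for no effect and ±100 for the full control effect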
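We transduce U2OS cells with the mutant 3.1 virus, culture them overnight, load FluxOr with Red40 quencher for 45 min, then add stimulation buffer and read kinetically for 2 min to derive a normalized rate constant.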
* marks the source's active call; other numbers are inactive results; i = inactive; ? = inconclusive; nt = not tested or not shown; [ ] = another dose, or the depositor's remark. Unless noted, calls follow the shape of the dose curve; as a rule, active = well fitted curve in the direction sought with a large enough effect; inconclusive = small, poorly fitted or top-dose-only effect, or another doubt; inactive = no such curve, though single readings can be large; an effect the other way counts as inactive or inconclusive.

SMILES	hERG WT inh	KB-V1 cytotox	KB-3-1 tox	MCF10A rerep	SW480 rerep	KCNH2 3.1 inh
COCCN(C(=S)Nc1cccc(C)c1)C(C)c1cccnc1 (stereo not drawn)	0	i	i	-5%	-8%	4
O=C(CSc1nc2ccccc2c(=O)[nH]1)Nc1ccc([N+](=O)[O-])cc1	8	?	?	?	?	3
COc1ccccc1NC(=O)CSCC(N)=O	-3	i	i	-8%	0%	6
Cc1ccc(-n2c(C)cc(/C=c3/sc4nc5ccccc5n4c3=O)c2C)cc1	-7	i	i	9.2µM*	1%[9.22 µM]	-10
C=CCNC(=O)/C(C#N)=C\c1cc(Cl)c(O)c(OCC)c1	0	i	i	-51%	?	-11
NC(=Nc1ccccc1)N(c1ccccc1)c1ccccc1	-2	i	i	12µM*	?	2
Cc1ccc(C)c(NCC(=O)NNC(=S)Nc2ccccc2)c1	-75*	i	i	-22%	5%	21
CCCCCCc1nc2ccccc2c(=O)n1NC(=O)c1c(O)c2c(n(CC(C)C)c1=O)CCCC2	5	18µM*	21µM*	22%	17%	-3
NNc1cc2c(nn1)CCN(C(=O)c1ccccc1)C2	1	i	18µM*	nt	nt	0
O=C(O)CSc1cc(NS(=O)(=O)c2cccc([N+](=O)[O-])c2)c2ccccc2c1O	9	5.8µM*	?	2.1µM*	21µM*	-15
OC[C@@H]1[C@@H](c2ccccc2)C(c2ccccc2)=NN1c1ccccc1	-17	i	i	?	?	1
CCS(=O)(=O)n1nc(-c2ccco2)nc1N	9	i	i	12%	-4%	3
Cc1nccn1CC(O)Cn1c2ccccc2c2ccccc21 (stereo not drawn)	17	i	i	21µM*	-11%	-9
Cc1cc(C(=O)Nc2c(C)nc3ccccn3c2=O)ccc1[N+](=O)[O-]	nt	i	i	nt	nt	nt
O=C(CCOc1ccccc1)Nc1ccc(Cl)c(S(=O)(=O)N2CCOCC2)c1	7	i	i	10%	0%	-2
CC(C)c1nnc(NC(=O)c2nc(S(=O)(=O)Cc3ccc(F)cc3)ncc2Cl)s1	3	i	?	0.73µM*	1.3µM*	31
Clc1ccc(/C(Cc2nc3ccccc3[nH]2)=N\Nc2ccccc2)cc1	0	?	i	8%	?	-102*
COCCn1nnnc1C(C(C)C)N1CCCC(C)C1 (stereo not drawn)	-15	i	i	9%	-23%	-44
CNc1snc(C)c1C(=O)OCC(=O)Nc1ccc(C)cc1F	-6	12µM*	i	?	-5%	-2
